Screening results as filed in PubChem BioAssay.
a7 integrin act: qHTS for Activators of Integrin-Mediated Alleviation for Muscular Dystrophy; hit rate 0.064% among 350,000; Potency, µM (top dose mostly 38.3 µM), most hits filed as activators; alpha7betagal myoblasts, beta-gal FDG fluorescence, 48 h; AID 624291, 2012; further: nearly all actives have a fitted effect of over 60% in size
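alpha7betagal+/- myoblasts (passage 13, 250/well) treated 48 h at 37C with compounds at 1:260 dilution of DMSO stock. Lysed, then beta-galactosidase activity read as FDG fluorescence (ex 480/em 540) after 30 min, with pre-read for autofluorescence.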
IL-2 act: qHTS of IL-2 Activators; AID 652025, 2013; hit rate 0.065% among 360,000; IL-2 activation reporter assay, cell-based qHTS; stimulated with anti-CD3/CD4/CD28 beads; in transgenic mouse T cells; activation, % (series mostly up to about 46 µM); in the data active means activation above about 50%; inconclusive means mostly about 30% to 49%
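Unstimulated transgenic mouse T cells preincubated 60 min with compound, then stimulated with anti-CD3/anti-CD4-coated beads plus anti-CD28 for 18 h at 37 degrees C. IL-2 response read as EGFP and DsRed fluorescence by plate cytometry.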
Nrf2 activator: qHTS of Nrf2 Activators; AREc32 ARE-luciferase reporter (MCF7-derived line), luminescence, 24 h; Potency, µM (series often up to 46.1 µM), actives largely listed as activators; hit rate 0.31% among 410,000; further: nearly all actives have a fitted effect of over 65% in size
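ARE-driven firefly luciferase activity in AREc32 cells measured after a 24 hr compound exposure at 37 deg C, using Steady-Glo reagent and a 30 min room-temperature hold.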
N370S GC: qHTS Assay for Inhibitors and Activators of N370S glucocerebrosidase as a Potential Chaperone Treatment of Gaucher Disease; Lysosomal acid glucosylceramidase (Homo sapiens), P04062; N370S GC spleen homogenate, 4MU-glucoside fluorescence; Potency, µM (top dose mostly 59.4 µM), actives largely listed as inhibitors; hit rate 0.092% among 330,000
BCR signal inh: qHTS Assay to Find Inhibitors of Chronic Active B-Cell Receptor Signaling | ABC-DLBCL IkBa-CBG/CBR reporter, luminescence ratio, 4 h | Potency, µM (highest dose often 46.1 µM), usual class: inhibitors | hit rate 0.05% among 340,000 | AID 493014, 2011; active means well fitted inhibition curve with a large enough effect in the signal ratio, with a control signal flat, not every such curve was filed as active; inconclusive means small, poorly fitted or top-dose-only effect, or effect the other way, or a change in a side signal; the % refers to the signal ratio
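Concentration-response series (up to 46 uM) were applied to TMD8 dual-reporter cells for 4 h at 37C with doxycycline. Green/red ratio, after filter-overlap correction, defined %Activity; red signal alone was normalised to basal cells and zero luminescence.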
BRCA1 expr act: qHTS Assay to Identify Small Molecule Activators of BRCA1 Expression. MCF7-BRCA1-FFLuc reporter, luminescence, 48 h; response scale: scaled: vehicle 0%, 10 µM genistein 100%. Potency, µM (titrated, usually from 46.1 µM), usual class: activators. hit rate 1.1% among 380,000; further: nearly all actives have a fitted effect of over 80% in size
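Activators of BRCA1 expression were detected as increased firefly luciferase luminescence in engineered MCF7 cells after 48 h compound incubation. Signals were scaled to genistein 10 microM as full activation.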
A number is an active result; 0 = inactive; ? = inconclusive; - = not tested or not shown; [ ] = remark or other dose. Shown are actives, neighbours in structure and some others; about 1.4% of the full set was active somewhere. Unless noted, the call rests on the fitted dose curve; in most records, active means well fitted curve in the direction sought with a large enough effect; inconclusive means small, poorly fitted or top-dose-only effect, or another doubt; inactive means no such curve, though single readings can be large; an effect the other way counts as inactive or inconclusive.

SMILES | a7 integrin act | IL-2 act | Nrf2 activator | N370S GC | BCR signal inh | BRCA1 expr act
COc1ccc(CCN2C(=NC(=O)CC(C)C)SC3CS(=O)(=O)CC32)cc1OC (centres undefined) | 0 | 0 | 0 | 0 | 0 | 0
Brc1ccc(-c2nnc(-c3ccccc3Br)o2)cc1 | 0 | 0 | ? | 0 | 0 | ?
Cn1nnnc1Sc1ncnc2scc(-c3ccccc3Br)c12 | - | 0 | ? | - | ? | 0
O=S(=O)(NCCc1cn(S(=O)(=O)c2ccccc2)c2ccccc12)c1ccccc1 | - | - | - | - | - | 0
N#Cc1ccccc1NC(=O)CSc1nccn1CCc1ccccc1 | 0 | 0 | 0 | 0 | ? | 11.2µM
CN(C)c1ccc(C2(c3ccc(N(C)C)cc3)OC(=O)c3cc(N(C)C)ccc32)cc1 | - | - | - | 0 | - | -
c1cncc(-c2nnc(-c3cccs3)o2)c1 | 0 | 0 | 0 | 0 | 0 | 14µM
CC/C(C)=N\NC(=O)CNC(=O)c1ccc(Cl)cc1Cl | 0 | 0 | 0 | 0 | 13µM | 0
Cc1ccc(S(=O)(=O)Nc2ccc(C(=O)N3CCOCC3)cc2)cc1 | 0 | 0 | 0 | 0 | 0 | 0
COc1ccc(S(=O)(=O)N2CCCCCC2)cc1NC(=O)CN1C(=O)CNC1=O | 0 | 0 | 0 | - | 0 | 0
O=C(/C=C/c1ccc2c(c1)OCO2)c1ccccc1 | - | - | - | 0 | - | -
CCc1nnc(NC(=O)C23CC4CC(CC(C4)C2)C3)s1 | 0 | 0 | 0 | 0 | 0 | 11µM
CCC(C)CCCCC(=O)N[C@@H](CCN)C(=O)N[C@H](C(=O)N[C@@H](CCN)C(=O)N[C@H]1CCNC(=O)C([C@@H](C)O)NC(=O)[C@@H](CCN)NC(=O)[C@H](CCN)NC(=O)[C@H](CC(C)C)NC(=O)[C@@H](CC(C)C)NC(=O)[C@H](CCN)NC1=O)[C@@H](C)O (some centres undefined) | - | - | - | 0 | - | -
O=C(/C=C\Nc1cccc(F)c1)c1cccs1 | 0 | 0 | 3.98µM | 0 | ? | 0
COc1ccc(CNC(=O)Nc2ccccc2)cc1 | 0 | 0 | 0 | 0 | 0 | ?
CN(C)c1ccc(-c2cc(NCc3ccccc3)ncn2)cc1 | - | - | - | 0 | - | -
CC(=O)c1sc(NC(=O)c2ccc(C)c(C)c2)nc1C | 0 | 0 | 0 | 0 | 0 | ?
C[N+]1(CC(=O)c2ccc3c(c2)CCCC3)CCOCC1 | - | - | - | - | - | 0
Cc1csc(SCC(=O)Nc2sccc2C(N)=O)n1 | 0 | 0 | 0 | 0 | ? | 6.3µM
O=C(Nc1cc(Cl)ccc1-n1cncn1)c1ccco1 | 0 | 0 | 10µM | - | - | 0
O=C(NCc1nnc(SCC(=O)N2CCc3ccccc32)o1)c1ccco1 | 0 | 0 | 0 | 0 | 0 | 0
CCOc1ccc(-c2noc(-c3csc([C@@H]4C[C@H](O)[C@@H](CO)O4)n3)n2)cc1 | - | 0 | 0 | - | - | ?
N#C/C(=C\c1ccc(Cl)cc1)c1nc(-c2ccco2)cs1 | 0 | 0 | 0 | 0 | ? | 0
Cc1csc(NC(=O)c2ccc3c(c2)OCO3)n1 | 0 | 0 | 0 | 0 | ? | ?
CCN(CC(=O)Nc1c(F)cccc1F)C(=O)CCN1C(=O)C2CCCCC2C1=O (centres undefined) | 0 | 0 | 0 | 0 | ? | 0
SMILES | a7 integrin act | IL-2 act | Nrf2 activator | N370S GC | BCR signal inh | BRCA1 expr act
CSc1ccc(-c2nnn(Cc3ccc(C)cc3)n2)cc1 | 0 | 0 | 0 | 0 | 0 | 10µM
C/C(CCc1ccc2c(c1)OCO2)=N\NC(=S)NC(C)C | 0 | 0 | 0 | 0 | ? | 0
Cc1nc2ccn(Cc3ccco3)c(=O)c2cc1C(=O)Nc1ccc(F)cc1 | - | - | 13µM | - | - | -
O=C(CCCc1ccccc1)Nc1ccccn1 | ? | 0 | 0 | ? | 0 | 0
CCC[C@H](NC(=O)[C@H](Cc1ccc(O[S+](=O)([O-])O)cc1)NC(=O)OC(C)(C)C)C(=O)NCC(=O)N[C@@H](Cc1c[nH]c2ccccc12)C(=O)N[C@@H](CCC)C(=O)N[C@@H](CC(=O)OCCc1ccccc1)C(=O)O | - | - | - | 0 | - | -
CC(C)OC(=O)c1cn(-c2ccccc2)nc1-c1ccco1 | 0 | 0 | 3.2µM | 0 | ? | 0
C(/C=C/c1ccccn1)=C\c1ccccc1 | 0 | 0 | 12.6µM | - | - | ?
O=[N+]([O-])c1cc(-c2nc(-c3ccncc3)no2)ccc1Cl | 0 | 0 | 0 | 0 | 0 | 0
CC(C)C(C)NC(=O)CSc1nc2scc(-c3ccco3)c2c(=O)n1-c1ccccc1 (centres undefined) | 0 | 0 | 0 | 1.1µM | 0 | 0
N#C/C(=C(\O)c1ccco1)c1ccccn1 | 0 | 0 | 0 | 0 | 0 | ?
Cc1ccc(-c2nc(-c3ccncc3)no2)cc1 | ? | 0 | 0 | 0 | ? | ?
Cc1ccc(NC(=O)CN2C(=O)CCc3cc(S(=O)(=O)N4CCOCC4)ccc32)cc1F | - | - | 0 | - | - | 0
O=S(=O)(Nc1cccc(-c2ccc(N3CCCCCC3)nn2)c1)c1ccccc1F | 0 | 0 | 0 | 0 | 0 | 12.6µM
O=C(c1ccccc1)[C@@H]1[C@@H]2C(=O)N(c3ccc(F)cc3)C(=O)[C@@H]2C2CCCN21 (some centres undefined) | 0 | 0 | 10µM | 0 | ? | 0
O=C(NCCc1ccccc1)c1cccc(NC(=O)C2CC2)c1 | 0 | 0 | 0 | - | - | 6.3µM
CCOc1ccc2cc(C(=O)c3ccccc3)c(=O)oc2c1 | 0 | 0 | 0 | 0 | ? | 10µM
Cc1csc2c(=O)sc(NC(=O)c3cccs3)nc12 | 0 | 0 | 3.55µM | 0 | 0 | 0
COc1ccc(-c2cc3ccc(OCC(C)=O)cc3oc2=O)cc1 | 0 | 0 | 0 | ? | 0 | ?
CC(C)(C)S(=O)(=O)c1cnc(-c2ccc(Cl)cc2)nc1N | 0 | 0 | 0 | 0 | 0 | 2.8µM
Cn1c(SCc2ccccc2[N+](=O)[O-])nnc1-c1cccnc1 | 0 | 0 | 0 | 0 | 0 | 11.2µM
Cc1ccnc(NC(=O)CCNC(=O)c2ccc(Cl)cc2)c1 | 0 | 0 | 0 | 0 | 0 | 12.6µM
O=C(/C=C/c1cccs1)Nc1cccnc1 | 0 | 0 | 0 | 0 | ? | 11.2µM
CCc1cccc(NC(=O)c2sc3nc4n(c(=O)c3c2C)CCC4)c1 | 0 | 0 | 0 | 0 | 0 | 12.6µM
O=C(Cc1ccc(O)cc1)NC1CCCCCC1 | 0 | 0 | 0 | 0 | 0 | 3.55µM
Cc1ccc2nc(NC(=O)CN3CCOCC3)sc2c1 | 0 | 0 | 0 | 0 | ? | 3.5µM
SMILES | a7 integrin act | IL-2 act | Nrf2 activator | N370S GC | BCR signal inh | BRCA1 expr act
COc1cc(C=O)ccc1OCCOc1ccccc1[N+](=O)[O-] | 0 | 0 | 13µM | 0 | 0 | ?
CSc1nc(N)nc(-c2cccs2)c1C#N | 0 | 0 | 0 | 0 | ? | 0
N/C(=N\O)c1ccccc1N1CCCCC1 | 0 | 0 | 0 | 0 | 0 | 0
Cc1ccc2cc(CN(CC3CCCO3)S(=O)(=O)c3cccc4nsnc34)c(=O)[nH]c2c1 (centres undefined) | 0 | 0 | 0 | ? | 0 | 0
O=[N+]([O-])c1ccc(OCCCOc2cccc3cccnc23)cc1 | 0 | 0 | 0 | 0 | ? | 0
CCOc1ccc2ccccc2c1C1NC(=O)N(C)C(C)=C1C(=O)OCCOC (centres undefined) | 6.3µM | 0 | 0 | 0 | 0 | 0
